# SARS PLP yeast – qHTS of Yeast-based Assay for SARS-CoV PLP; S. cerevisiae expressing SARS-CoV PLpro, growth rescue; Potency, µM (doses to about 32.9 µM), for the others: top-dose activity, positive = growth rescue, hits mostly activators; 330,000 compounds, 0.19% hits; AID 485353, 2010; calls by dose curve; note: potency is the fitted concentration of half-maximal effect; 0% is about no effect; nearly all actives have a fitted effect of over 55% in size
# Pf growth 96h – Primary qHTS for delayed death inhibitors of the malarial parasite plastid, 96 hour incubation; Potency, µM (doses to about 28.7 µM), for the others: at the highest dose activity change, negative = inhibition, hits mostly inhibitors; P. falciparum luciferase reporter growth, 96 h; 320,000 compounds, 6.9% hits; AID 504834, 2011; note: potency is the fitted concentration of half-maximal effect; % is set by controls: 0 for no effect and ±100 for the full control effect
#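 Plates of compound plus infected erythrocytes (2% hematocrit, 0.05% parasitemia final) incubate 96 hours, 37 C, 5% CO2. Detection reagent added; reduced luminescence from the parasites' luciferase reporter flags inhibition.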
# HCMV inh – qHTS Assay for inhibitors of the human cytomegalovirus (HCMV). HFF cells, HCMV-luciferase reporter, 72 h; stronger effect = lower value. activity change, negative = inhibition, % at 57.5 µM. 410,000 compounds, 4.5% hits; in the data active = activity change below about -60%; inconclusive = no clear call, values can overlap the other calls; inactive = above about -39%; note: % is set by controls: 0 for no effect and ±100 for the full control effect
#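 Luciferase read-out from HCMV-luciferase-infected HFFs (MOI 1 PFU/cell) 72 h post infection at 37C; compounds added after 16 h cell attachment; activity normalized between buffer-only basal and Salinomycin (10uM) inhibitor controls.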
# Pf growth 48h – Primary qHTS for delayed death inhibitors of the malarial parasite plastid, 48 hour incubation; P. falciparum luciferase growth in erythrocytes, 48 h; Potency, µM (series often up to 28.7 µM), for the others: at the highest dose activity change, negative = inhibition, hits mostly inhibitors; 310,000 compounds, 5.9% hits; note: potency is the fitted concentration of half-maximal effect; % is set by controls: 0 for no effect and ±100 for the full control effect
#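 Compounds are pin-transferred into medium, infected erythrocytes (2% hematocrit, 0.1% parasitemia final) are added, and plates sit one parasite generation at 37 C in 5% CO2. Detection reagent is then added and luminescence measured.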
# HCV inhibitor – qHTS Assay for Inhibitors of Hepatitis C Virus (HCV) | Potency, µM (top dose mostly 41.8 µM), without a hit: at the highest dose activity change, negative = inhibition, most hits filed as inhibitors | Huh7.5.1 HCVcc-Cre infection, luciferase reporter, 44 h | 340,000 compounds, 3.4% hits; note: potency is the fitted concentration of half-maximal effect; % is set by controls: 0 for no effect and ±100 for the full control effect
#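 Compounds are dispensed onto cells plated 4 h earlier at 1,000 per well, with HCVcc-Cre virus (about 0.5 moi) added next. Following 44 h of culture, luminescent signal is measured for 15 sec after 15 min with substrate at room temperature.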
# Sm TGR block – qHTS Assay for the Inhibitors of Schistosoma Mansoni Peroxiredoxins. Schistosoma mansoni thioredoxin glutathione reductase (TGR), Q962Y6. AID 485364, 2010. 360,000 compounds, 3% hits. purified TGR, DTNB reduction, TNB absorbance 405 nm. Potency, µM (doses to about 114 µM), for inactives: at the highest dose activity change, negative = inhibition, most hits filed as inhibitors; note: potency is the fitted concentration of half-maximal effect; % is set by controls: 0 for no effect and ±100 for the full control effect; nearly all actives have a fitted effect of over 60% in size
#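 First, TGR (20 nM dispensed) and NADPH were mixed with compound. Second, a 15 min room-temperature incubation followed. Third, further NADPH and then DTNB were added to start the reaction. Finally, TNB absorbance was monitored kinetically.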
# Active calls of the source: *; i = inactive; ? = inconclusive; · = no result shown; + = active, no number; ! = a repeat was not active; [ ] = dose if it differs, or a comment. In the library only some 15% were active in any assay of this set; here they are far more common. Unless noted, calls come from the whole dose curve; as a rule, active = well fitted curve in the direction sought with a large enough effect; inconclusive = small, poorly fitted or top-dose-only effect, or another doubt; inactive = no such curve, though single readings can be large; an effect the other way counts as inactive or inconclusive.
SMILES,SARS PLP yeast,Pf growth 96h,HCMV inh,Pf growth 48h,HCV inhibitor,Sm TGR block
Cc1cc(-c2nnc(-c3ccccc3)c(-c3ccccc3)n2)c(C)o1,-3%,?,-65*,13µM*,?,6.3µM*
CCOc1ccccc1C(=O)Nc1ccc(S(=O)(=O)N(Cc2ccccc2)c2ccccc2)cc1,·,·,11,·,·,8%
c1ccc(N(c2ccccc2)c2nc(N3CCCC3)nc(-n3ccnc3)n2)cc1,-15%,?,-66*,5.9µM*,?,-21%
COc1cc(OC)c(OC)cc1C=O,1%,·,?,·,11%,·
Cc1cccc(Cn2nnc3c2C(=O)c2ccccc2C3=O)c1,6%,2.9µM*,-100*,?,?,-21%
COc1cc(/C=C2\C(=O)ON=C2c2ccccc2)cc(Cl)c1O,-1%,20%,20,0%,11%,7.1µM*
Cc1cc(C(=O)C(C)Cl)c(C)n1Cc1ccco1 (stereo not given),-1%,3%,-6,-14%,26%,28µM*
CCOc1ccc(N2C(=O)CC(NCCNc3ccc(C(=O)c4cccs4)cc3)C2=O)cc1 (stereo not given),-3%,41%,-29,-14%,?,?
O=C1c2[nH]nc(-c3ccccc3O)c2C(c2cccc(Cl)c2)N1Cc1cccnc1 (stereo not given),·,·,-6,·,·,1%
COc1cccc(CNC(=O)c2ccc(C(=O)NCc3cccc(OC)c3)cc2)c1,?,2%,-5,8%,-8%,-1%
c1ccc(OCc2nc3c4c(ncn3n2)-c2ccccc2CC42CCCC2)cc1,13%,-4%,?,13µM*,?,4%
O=C1CSC(c2cccs2)N1c1ccccc1 (stereo not given),-4%,7.4µM*,47,6%,4%,-29%
O=c1c(C(c2ccc(O)cc2)c2c(O)nc3n(c2=O)CCS3)c(O)nc2n1CCS2,1%,-1%,-12,-6%,15%,10µM*
CC(NC(=O)c1ccncc1)C(c1cccs1)N1CCOCC1 (stereo not given),21%,-6%,14,9%,10%,-6%
Cc1ccc(NC(=O)CSCC(=O)NCCc2ccccc2)cc1,-3%,52%,1,?,7%,-24%
CC1Cc2nc(SCC(=O)NCC3CCCO3)n(-c3ccc(F)cc3)c(=O)c2S1 (stereo not given),-3%,3.7µM*,-9,8.3µM*,28%,-18%
CN(CC(=O)NC1(C)CCS(=O)(=O)C1)S(=O)(=O)c1ccc(Cl)cc1 (stereo not given),-8%,8%,26,?,8%,1%
CCOCCCNC(=O)c1c[nH]c2ccc(S(=O)(=O)Nc3cccc(OC)c3)cc2c1=O,10%,?,-12,?,7%,-4%
CCOc1ccc(CCNC(=O)Cn2ncn3nc(-c4ccc(OC)cc4)cc3c2=O)cc1OCC,1%,?,-28,38%,-3%,9%
C[C@H](NC(=O)[C@@H]1Cc2ccccc2CN1C(=O)OC(C)(C)C)C(=O)NC1CCCCC1,3%,13%,+,?,-16%,2%
COc1ccc(C)cc1NC(=O)CSc1nnc(COc2ccc(Cl)cc2)n1Cc1ccco1,-20%,?,-84*,?,?,?
CC1CCCC(NCC(O)COC(c2ccc(F)cc2)c2ccc(F)cc2)C1C (stereo not given),0%,?,-97*,?,?,21%
CCCCNc1c(-c2ccc(Sc3ccc(OC)cc3)cc2)nc2cc(C)ccn12,-8%,·,29,·,10µM*,·
O=C(/C=C/c1c(Cl)cccc1Cl)NCc1ccco1,9%,27%,?,8%,-9%,-8%
O=C(CSc1nnnn1-c1ccccc1)NC(=O)NCc1ccco1,-5%,36%,-20,·,18%,-26%
SMILES,SARS PLP yeast,Pf growth 96h,HCMV inh,Pf growth 48h,HCV inhibitor,Sm TGR block
O=C(CSc1ccc2nnc(-c3cccnc3)n2n1)NCc1ccco1,1%,-17%,47,·,0%,32µM*
CN=c1scc(-c2ccc([N+](=O)[O-])cc2)n1/N=C/c1ccco1,-3%,i,-87*,338%,12%,0%
CC(NC(=O)c1cccs1)C(c1cccs1)N1CCN(Cc2ccccc2)CC1 (stereo not given),2%,3%,-25,?,?,-12%
COc1ccccc1CNc1ncnc2cc(Cl)ccc12,1%,2%,38,11%,?,·
CN(C)CCCNc1nc(-c2ccc(Cl)cc2)nc2ccccc12,4%,63%,71,10µM*,?,9%
C[C@@H]1CN([C@H](C)CO)C(=O)CCCn2cc(nn2)CO[C@H]1CN(C)S(=O)(=O)c1cccc(C#N)c1,·,·,14,·,·,·
Fc1cccc(Cl)c1-c1nnc2ccc3ccccc3n12,-2%,-53%[5.75 µM],-84*,2%,10µM*,-11%
O=C(CN(CCc1ccccc1)Cc1ccccc1)Oc1ccccc1P(=O)(O)O,1%,?,-7,27%,13%,-20%
COc1ccc(Nc2ncc(C(=O)N3CCN(c4ccc(F)cc4)CC3)c3ccccc23)cc1,3%,1.9µM*,-105*!,?,11µM*,4%
CC(NC(=O)c1ccc2c(c1)OCO2)C(c1cccs1)N1CCN(c2ccccc2)CC1 (stereo not given),1%,12µM*,-11,141%,-16%,2%
Cc1cc2c(cc1C)C(c1cccc(F)c1)CC(=O)N2 (stereo not given),-6%,13%,7,-3%,-10%,3%
O=C(c1cccc(C(F)(F)F)c1)C1CCCN(C(=O)CCn2cnnn2)C1 (stereo not given),2%,5%,-28,1%,36%,-23%
CCCC(=O)Nc1ccc(Cl)c(NC(=O)c2cccc(OC)c2)c1,-1%,-4%,-79*,-21%,?,8.9µM*
O=C(NC1CCCC1)C(c1ccccc1)N(C(=O)c1ccno1)c1ccccc1 (stereo not given),2%,7.4µM*,-11,-15%,0%,-1%
c1ccc(C2(N3CCCC3)CCCCC2)cc1,·,13µM*,·,15µM*,·,·
COc1ccc(-n2c(SCC(=O)N(C)c3ccccc3)nc3c([nH]c4ccccc43)c2=O)cc1OC,-1%,4.7µM*,29,8.3µM*,-3%,-23%
Cc1[nH]n(-c2ccccc2)c(=O)c1/C=N/Nc1nncc(-c2ccccc2)n1,8%,0.59µM*,-99*,0.41µM*,0.56µM*,-15%
Cc1ccc(C)c(N2CCN(C(=O)CN(C)S(=O)(=O)c3ccc4c(c3)CCC(=O)N4)CC2)c1,-2%,2.3µM*,-15,·,-9%,10%
O=[N+]([O-])c1cc(-c2nc(-c3ccccc3)no2)ccc1N1CCN(c2ccccc2)CC1,·,·,8,·,·,-3%
N#Cc1cccc(NC(=O)COc2ccc(-n3ccnc3)cc2)c1,3%,?,-26,?,?,-1%

# From PubChem BioAssay
